From PubChem
Hits are enriched below; roughly 10% of the tested compounds scored in any of these assays.
PNC assembly inh: blocks assembly of the perinucleolar compartment; activity change (PNC), negative = inhibition, % at 10 µM; PC3M PTB-GFP, PNC prevalence imaging, 16 h; active compounds read low; hit rate 3.1% among 140,000;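 active means readout at or below -70, meaning at least 70% loss of cells showing the perinucleolar compartment, a nuclear body marking cancer cells; inconclusive means readout between -30 and a set limit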;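 further: plate controls were DMSO wells for no effect and camptothecin positive control wells for full effect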
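Compounds are pinned in duplicate onto adhered PC3M cells stably expressing GFP-tagged PTB and incubated 16 h at 37 C. Cells are then fixed, nuclei stained with Hoechst, and PNC-positive cells counted.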
HPGD block: inhibitors of human 15-hydroxyprostaglandin dehydrogenase (HPGD). P15428. Potency, µM, for the others: top-dose activity change, negative = inhibition, actives largely listed as inhibitors. purified HPGD, NADH fluorescence kinetic, PGE2 substrate. hit rate 4.3% among 150,000; further: potency means the concentration at half of the fitted maximal effect
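20 nM HPGD preincubated 15 min at room temperature with compound in 50 mM Tris-HCl pH 8, 0.01% Tween 20. Started with 1 mM NAD+ and 30 uM prostaglandin E2; NADH fluorescence (360/450 nm) read 5 times over 30-s intervals, last minus first.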
12-hLO inh: 12-hLO (ALOX12) enzyme inhibition; purified 12-hLO, xylenol orange hydroperoxide absorbance; Potency, µM (titrated, usually from 57.1 µM), without a hit: at the top dose activity change, negative = inhibition, usual class: inhibitors; AID 1452; P18054; hit rate 0.12% among 150,000; active means well fitted inhibition curve with a large enough effect; inconclusive means small, poorly fitted or top-dose-only effect; further: potency means the concentration at half of the fitted maximal effect; nearly all actives have a fitted effect of over 55% in size
Target sequence (P18054 whole entry, looked up): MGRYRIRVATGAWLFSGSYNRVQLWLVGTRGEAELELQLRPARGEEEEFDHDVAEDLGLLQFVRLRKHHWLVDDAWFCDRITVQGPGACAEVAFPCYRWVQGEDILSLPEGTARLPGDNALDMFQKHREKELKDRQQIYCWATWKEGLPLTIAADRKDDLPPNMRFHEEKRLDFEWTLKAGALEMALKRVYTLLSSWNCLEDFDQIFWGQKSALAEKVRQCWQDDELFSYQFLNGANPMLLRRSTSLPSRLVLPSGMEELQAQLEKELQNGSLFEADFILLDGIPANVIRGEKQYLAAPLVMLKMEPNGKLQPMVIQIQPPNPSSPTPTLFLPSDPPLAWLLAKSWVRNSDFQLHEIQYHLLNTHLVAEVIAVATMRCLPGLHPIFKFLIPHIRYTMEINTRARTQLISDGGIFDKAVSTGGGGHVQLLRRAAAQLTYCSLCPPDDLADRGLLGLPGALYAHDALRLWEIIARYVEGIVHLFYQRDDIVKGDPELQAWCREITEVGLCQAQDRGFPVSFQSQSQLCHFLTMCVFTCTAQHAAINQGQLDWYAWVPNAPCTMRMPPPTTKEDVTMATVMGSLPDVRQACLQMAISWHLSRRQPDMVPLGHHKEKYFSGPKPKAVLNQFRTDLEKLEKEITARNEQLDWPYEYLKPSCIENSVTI
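Xylenol orange chromogenic assay: hydroperoxide from 12hLO oxidises Fe(II), giving red-shifted Fe(III)-XO absorbance. Conditions: 150 nM enzyme, 40 uM arachidonic acid, 25 mM Hepes pH 7.0, 0.01% Triton X-100, 30 min, room temperature.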
Lamin A splicing: changes lamin A minigene splicing in HeLa cells; HeLa LMNA splicing GFP/RFP minigene ratio, 48 h; Potency, µM (titrated, usually from 46.1 µM), inactives show top-dose ratio change, negative = inhibition, hits mostly inhibitors; hit rate 0.01% among 200,000; AID 1487; active means well fitted inhibition curve with a large enough effect in the signal ratio, with a control signal flat, not every such curve was filed as active; inconclusive means small, poorly fitted or top-dose-only effect, or effect the other way, or a change in a side signal; the % refers to the signal ratio; further: potency means the concentration at half of the fitted maximal effect
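Read-out is the ratio of GFP to DsRed2 object intensity, acquired by 488 nm laser-scanning cytometry on HeLa lamin A-EGFP minigene reporter cells. Compound incubation 48 hrs at 37 °C in Opti-MEM with 2% FBS; DMSO 0.5% final.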
ALDH1A1 inh: ALDH1A1 (human) enzyme inhibition; P00352; Purified ALDH1A1, NADH fluorescence, propionaldehyde substrate; Potency, µM (doses to about 75.3 µM), without a hit: top-dose activity, negative = inhibition, hits mostly inhibitors; hit rate 7.3% among 220,000;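 further: potency means the concentration at half of the fitted maximal effect; plate controls were no enzyme wells and a reference inhibitor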
An asterisk follows results filed as active; ? = inconclusive; / = no result shown; [ ] = remark or other dose. Unless noted, the call rests on the fitted dose curve; in most records, active means well fitted inhibition curve with a large enough effect (not every such curve was filed as active); inconclusive means small, poorly fitted or top-dose-only effect, or another doubt; inactive means no such curve, though single readings can be large or run the other way. Unless noted, on the % scale 0 is the no-effect control and ±100 the full control effect.

SMILES | PNC assembly inh | HPGD block | 12-hLO inh | Lamin A splicing | ALDH1A1 inh
CCCC(c1nnnn1C(C)(C)CC)N(Cc1ccco1)Cc1cc2ccc(OC)cc2[nH]c1=O (centres undefined) | -28 | -21% | -27% | ? | 32µM*
COc1ccc(C(C)=O)cc1CSCCC(=O)O | 49 | 28µM* | -5% | 7% | -5%
Cc1nc2ccccc2c2oc(C(=O)N3CCc4ccccc4C3)cc12 | 7 | -10% | -4% | ? | 25µM*
O=C(N/N=C/c1ccc(N2CCOCC2)c([N+](=O)[O-])c1)c1ccc(F)cc1 | 9 | -15% | 5% | -8% | 5µM*
CCOC(=O)c1c(C)nc2sc(C(N)=O)c(N)c2c1-c1ccc(OC)cc1 | 41 | -11% | -1% | 3% | 6%
CCOc1ccc(C2C(C(=O)c3ccco3)=C(O)C(=O)N2CCN(C)C)cc1 (centres undefined) | -29 | -10% | -7% | 4% | 1%
O=S(=O)(c1ccc(Cl)c(Cl)c1)c1snnc1-c1ccccc1 | -6 | -17% | -6% | ? | -6%
COc1ccc(NC(=O)COCc2cc(-c3ccco3)on2)cc1Cl | / | / | / | 2%[46 µM] | /
Cc1cc(SC#N)cc(C)c1NC(=O)CCl | -115* | ? | 0% | ? | ?
COc1ccc(NC(=O)N2CCC3(CC2)CCN(C(=O)c2ccco2)CC3)cc1 | / | -3% | 1% | / | -15%
CCN(C(=O)COC(=O)/C=C/c1ccc(S(=O)(=O)N2CCc3ccccc32)cc1)C1CCS(=O)(=O)C1 (centres undefined) | / | / | / | / | 5µM*
CCCCCCCCCc1nc2sc3c(c2c(=O)n1NC(=O)c1ccccc1[N+](=O)[O-])CC(C)(C)OC3 | 25 | -9% | 2% | ? | 1.4µM*
Cc1nn(-c2ccccc2)c(N)c1Sc1cccc([N+](=O)[O-])c1 | 5 | 25µM* | -1% | ? | ?
COc1cc(C=Nc2cccc(C)c2)c(O)c([N+](=O)[O-])c1 | ? | -7% | -3% | 3% | -11%
Cc1cccc(C(=O)O)c1C[C@H]1NCC[C@H]2c3ccccc3N[C@@H]12 | / | ? | 0%[11.4 µM] | / | ?
O=C(O)c1cc(S(=O)(=O)N2CCOCC2)ccc1N1CCOCC1 | ? | -1% | -2% | -2% | -1%
CCC(=O)c1c(O)cc(O)cc1O | / | -18% | 4% | ? | -13%
COC(=O)C1=C(N)OC2=C(C(=O)CC(C)(C)C2)C1c1cccnc1 (centres undefined) | -8 | 2% | 0% | 5% | -3%
O=C(N=NC(=O)c1ccc2c(O)n(C3CCCCC3)c(O)c2c1)c1cccnc1 | 56 | -17% | 1% | 3% | 2.2µM*
Oc1ccc(/C=N/N(Cc2ccccc2)c2ccccc2)c(O)c1O | / | / | / | / | 10µM*
COc1ccccc1C(=O)NCc1nc2cccnc2n1Cc1ccc(F)cc1 | / | / | / | -1%[46 µM] | /
O=C(Nc1ccc2c(c1)C(=O)N(CC1CCCO1)C2=O)c1ccc(Cl)c(Cl)c1 (centres undefined) | ? | ? | 4% | ? | ?
COc1ccc(OC)c(S(=O)(=O)NCCc2sc(-c3cccnc3)nc2C)c1 | / | / | / | 19%[46 µM] | /
Cc1ccc(-c2csc(=S)n2CC(=O)OCC(=O)NC(C)C(C)C)cc1 (centres undefined) | -5 | -15% | 4% | 13% | 1.6µM*
CCc1ccc(NC(=O)Cc2c(C(=O)O)c(C)cn2C)cc1 | / | / | / | 1%[46 µM] | /
SMILES | PNC assembly inh | HPGD block | 12-hLO inh | Lamin A splicing | ALDH1A1 inh
Cc1cc(C)c(Cn2c(=O)n(-c3ccccc3Cl)c(=O)c3c(C)c(C(=O)N(C)C)sc32)c(C)c1 | / | / | / | 6%[46 µM] | /
Cc1cc(N2CCN(C(=O)c3ccco3)CC2)nc(-c2ccccc2)n1 | ? | -21% | -6% | ? | 6.3µM*
CCOC(=O)C1CCN(c2c(C(=O)c3ccccc3)cnc3ccc(Cl)cc23)CC1 | / | / | / | / | 4.5µM*
CN(C)c1ccc(/C=C(/NC(=O)c2ccccc2)C(=O)N/N=C/c2ccc([N+](=O)[O-])c(O)c2)cc1 | 39 | 16µM* | -3% | -6% | 4µM*
O=C(Cc1ccc(S(=O)(=O)N2CCCCC2)s1)Nc1ccc(F)c(F)c1 | -86* | -11% | 0% | ? | ?
COc1ccccc1OCCC(=O)OCC(=O)NC(C)c1ccccc1 (centres undefined) | -84* | -10% | -1% | -10% | 2%
Cc1ccc(C(=O)NC(=S)NNC(=O)COc2ccccc2C)cc1 | / | / | / | ? | 11µM*
CCCNC(=O)COC(=O)c1ccc(Cl)c(S(=O)(=O)N2CCCC2)c1 | 15 | -16% | 3% | 13% | 7.9µM*
CCOC(=O)c1cccc(NC(=O)CSc2nnnn2C)c1 | ? | 0% | -2% | 13% | 11%
CCCCC(CC(O)COCC(C)C)C(=O)NNC(=S)Nc1ccccc1 (centres undefined) | ? | -21% | 1% | -13% | 10µM*
Cc1ccc(NC(=O)Cn2c(C)cc(C)c(C#N)c2=O)cc1 | / | / | / | -5%[46 µM] | /
Cc1sc(NC(=S)NC(=O)C(C)(C)C)c(C(N)=O)c1C | 14 | ? | -4% | 9% | 7.9µM*
Cc1ccc(-c2nc(CNC(=O)NC3CCCCC3)c(C)o2)cc1 | / | / | / | 10%[46 µM] | /
FC(F)(F)c1cccc(-c2noc(-c3cc(-c4ccccc4)c(C(F)(F)F)s3)n2)c1 | / | -5% | -3% | / | 4%
CCOC(=O)C1CCCN(C(=O)c2cn(CC(C)C)c(=O)c3cc(OC)c(OC)cc23)C1 (centres undefined) | -100* | -27% | -6% | -6% | ?
NNC(=O)c1ccc(Oc2cc(Cl)cc(Cl)c2)o1 | / | / | / | / | 0.16µM*
COc1cccc(-c2ccc3ncnc(N(C)C)c3c2)c1 | / | / | / | ? | 29%
O=S(=O)(c1ccc(Cl)cc1)N(CCCN1CCOCC1)Cc1cccs1 | / | / | / | / | 13µM*
N=C(N)c1ccc2cc(OC(=O)c3ccc(N=C(N)N)cc3)ccc2c1 | / | / | / | ? | 22µM*
CCC(NC(=O)c1ccc([N+](=O)[O-])cc1[N+](=O)[O-])c1ccccc1 (centres undefined) | 13 | -3% | -3% | 0% | 4%
CCCn1cnc2c(c1=O)c1nc3ccccc3nc1n2Cc1ccccc1OC | ? | ? | -2% | -8% | 4µM*
CCC(=O)Nc1cccc(Br)c1 | -116* | -5% | 2% | -8% | 2%
CC(C)Oc1ccc(CNC(=O)c2ccc3c(c2)nc2n3CCCCC2)cc1 | / | / | / | 3%[46 µM] | /
COC(=O)C1=C(C(=O)OC)[C@@H]2N(C)c3ccc(OC)cc3[C@@]23C[C@@H](C(=O)OC)N(S(=O)(=O)c2c(C)noc2C)C3=N1 | / | -5% | -7%[11.4 µM] | ? | 7%[13.5 µM]
